The text below walks through data of PubChem BioAssay (Tox21).

Values without a mark were called inactive. Records with an inconclusive call do not appear. Active and inactive are the calls of the source. Unless noted, calls follow the shape of the dose curve; as a rule, active = well fitted curve in the direction sought with a large enough effect in the repeat runs; inconclusive = weak or mixed curves; inactive = no such curve, though single readings can be large; an effect the other way counts as inactive or inconclusive.

Assay [1] in a line: A CellTox Green Cytotoxicity Assay to monitor cytotoxicity in HepG2 cells - 8 hour (AID 1224890). Also: nearly all actives have a fitted effect of over 45% in size. An outline of the steps: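 HepG2 cells, 600/well, preincubated 5 h with CellTox Green dye, then exposed to Tox21 compounds in DMSO at 37 C for up to 40 h. Dead-cell DNA fluorescence read at the indicated time point.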
Assay [2] can be described thus: qHTS assay to identify small molecule antagonists of the estrogen receptor alpha (ER-alpha) signaling pathway using the BG1 cell line in the presence of 0.1 nM 17-beta-estradiol - cell viability counter screen (AID 1259241). Also: nearly all actives have a fitted effect of over 40% in size. The gist of the method:
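Viability in VM7Luc4E2 cells after 22 hr compound exposure under 0.1 nM 17beta-estradiol stimulation, by CellTiter-Fluor.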
In general terms: qHTS replaces the single test concentration by a dilution series.

Assay [3] can be described thus: qHTS assay to identify small molecule antagonists of the androgen receptor (AR) signaling pathway using the MDA cell line in the presence of 0.5 nM R1881 - cell viability counter screen (AID 1259242). Also: nearly all actives have a fitted effect of over 45% in size. The gist of the method:
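MDA-kb2 cells (MMTV-luciferase, AR/GR responsive) were treated with compounds plus 0.5 nM R1881 (final) for 16 hr at 37C, 0% CO2. Viability was then read in the same wells as live-cell protease fluorescence (CellTiter-Fluor, 30 min).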

Assay [4] deals with Estrogen receptor (Homo sapiens) (UniProt P03372). As to the kind of experiment: qHTS assay to identify small molecule antagonists of the estrogen receptor alpha (ER-alpha) signaling pathway using the BG1 cell line in the presence of 0.1 nM 17-beta-estradiol (AID 1259244). Also: nearly all actives have a fitted effect of over 50% in size. The gist of the method: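 VM7Luc4E2 cells (endogenous full-length ER-alpha, 4×ERE-luciferase), kept 5 days in phenol red-free, charcoal-stripped FBS medium; 4,000 cells/well. Compounds added with 0.1 nM (final) 17beta-estradiol, 22 hr at 37C; luminescence read with ONE-Glo after 30 min.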

The nature of assay [5]: qHTS assay to identify small molecule phospholipidosis (PLD) inducers (AID 1259344; active = well fitted curve in the direction sought with a large enough effect; an effect the other way counts as inactive or inconclusive). The gist of the method:
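Quantitative HTS in HepG2: compound plus LipidTOX Red dye for 24 h, paraformaldehyde fixation with Hoechst 33342, widefield high-content imaging; amiodarone as positive and DMSO as negative control.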

A short description of assay [6]: qHTS assay to identify small molecule HDAC inhibitors (AID 1259364). Also: nearly all actives have a fitted effect of over 45% in size. Also: potency is read from the fitted curve at half-maximal effect. As to activity change, negative = inhibition: top concentration of the series differs between compounds. An outline of the steps: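 Wild-type HCT-116 cells, plated overnight at 37 C, exposed to compounds 2 hr at 37 C; luminogenic HDAC-Glo substrate then added 30 min at room temperature. Luminescence reports relative endogenous class I/II HDAC activity.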
Assay [7] is described as follows: qHTS assay to identify small molecule HDAC inhibitors - cell viability counter screen (AID 1259365). Also: series mostly up to about 92 µM; nearly all actives have a fitted effect of over 50% in size. An outline of the steps: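 Cytotoxicity was gauged in wild-type HCT-116 cells after a brief 2hr treatment with DMSO-dissolved compounds at 37C and 5% CO2, using CellTiter-Glo luminescence developed for 30min at room temperature.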
The nature of assay [8]: qHTS assay to identify small molecule agonists of the sonic hedgehog signaling (Shh) pathway - cell viability counter screen (AID 1259366). Also: nearly all actives have a fitted effect of over 50% in size. The gist of the method: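 Stable Gli1-Luc NIH/3T3 clone, 2,000 cells/well. Compound exposure 24hr at 37C. Read-out: CellTiter-Fluor fluorescence.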
Assay [9] in a line: qHTS assay to identify small molecule antagonists of the sonic hedgehog signaling (Shh) pathway - cell viability counter screen (AID 1259367). Also: nearly all actives have a fitted effect of over 55% in size. An outline of the steps: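 Seed 3T3 Gli1-Luc cells at 2,000 per well; incubate 4 hr; add compound in DMSO, then conditioned medium; incubate at 37C with 5% CO2; add CellTiter-Fluor after 23 hr; read fluorescence 1 hr later.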
A short description of assay [10]: qHTS assay to identify small molecule agonists of the sonic hedgehog signaling (Shh) pathway (AID 1259368; calls by dose curve;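 also: NIH/3T3-derived 3T3Gli1-Luc cells carrying a stable Gli1-driven firefly luciferase reporter; series mostly up to about 92 µM; nearly all actives have a fitted effect of over 15% in size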). The gist of the method: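 NIH/3T3-derived 3T3Gli1-Luc cells with stably integrated Gli1-driven firefly luciferase, 2,000 cells/well, compounds added after 4 hr. Incubated 24 hr at 37C, 5% CO2; luminescence read after 30 min with luciferase reagent at room temperature.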

The nature of assay [11]: qHTS assay to identify small molecule antagonists of the sonic hedgehog signaling (Shh) pathway (AID 1259369; calls by dose curve; also: nearly all actives have a fitted effect of over 45% in size). The gist of the method:
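NIH/3T3-derived Gli1-Luc reporter cells plated 4 h, dosed with compound, then stimulated with conditioned medium for 24 h at 37 C. Firefly luciferase luminescence read after 30 min with detection reagent at room temperature.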

For assay [12], the target named is Estrogen receptor beta (Homo sapiens) (UniProt Q92731). As to the kind of experiment: qHTS assay to identify small molecule agonists of the estrogen receptor beta (ER-beta) signaling pathway (AID 1259377; active = well fitted activation curve with a large enough effect in the signal ratio in the repeat runs, not every such curve was filed as active; the % refers to the signal ratio). An outline of the steps: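 Measured by fluorescence intensity from a B/G FRET beta-lactamase substrate (2 h, room temperature) in ER-beta-UAS-bla HEK293T cells treated with DMSO-dissolved compounds for 16 hr at 37C and 5% CO2.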

Assay [13] shares this target. As to the kind of experiment: qHTS assay to identify small molecule antagonists of the estrogen receptor beta (ER-beta) signaling pathway (AID 1259378; active = well fitted inhibition curve with a large enough effect in the signal ratio in the repeat runs, not every such curve was filed as active; the % refers to the signal ratio). An outline of the steps: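 ER-beta-UAS-bla HEK293T cells in 2% charcoal-stripped FBS medium treated with compound plus 1nM final 17-beta-estradiol for 16 hr at 37C. Beta-lactamase reporter read by FRET substrate fluorescence after 2 hours at room temperature.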

The nature of assay [14]: qHTS assay to identify small molecule agonists of the androgen receptor (AR) signaling pathway in the presence of an antagonist - cell viability counter screen (AID 1259379).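 Also: MDA-kb2 human breast cancer cells carrying an MMTV luciferase reporter; series mostly up to about 92 µM; nearly all actives have a fitted effect of over 25% in size.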 The gist of the method: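 MDA-kb2 cells (MMTV-luciferase, AR/GR), 3,000/well, 5 h attachment, then 3.0 µM nilutamide (final) and compounds at 15 concentrations. Viability by CellTiter-Fluor fluorescence after 16 h at 37 °C, 0% CO2, in the reporter wells.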

Assay [15] can be described thus: qHTS assay to identify small molecule agonists of the estrogen receptor beta (ER-beta) signaling pathway - cell viability counter screen (AID 1259380). Also: nearly all actives have a fitted effect of over 30% in size. Also: potency is read from the fitted curve at half-maximal effect. The gist of the method:
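ER-beta-UAS-bla HEK293T cells in medium with 2% charcoal-stripped FBS, pre-incubated 6 hr, then treated 16 hr at 37C. Cytotoxicity read in the same wells by CellTiter-Glo luminescence after 30 min at room temperature.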

Assay [16] can be described thus: qHTS assay to identify small molecule antagonists of the estrogen receptor beta (ER-beta) signaling pathway - cell viability counter screen (AID 1259382). Also: series mostly up to about 92 µM; nearly all actives have a fitted effect of over 55% in size. The gist of the method: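 ER-beta-UAS-bla HEK293T cells in 2% charcoal-stripped FBS medium, treated with compound plus 1 nM 17-beta-estradiol for 16 h at 37C. Viability read by CellTiter-Glo luminescence after 30 min at room temperature in the same wells.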

For assay [17], the target named is Estrogen receptor (Homo sapiens) (UniProt P03372). As to the kind of experiment: qHTS assay to identify small molecule agonists of the estrogen receptor alpha (ER-alpha) signaling pathway in the presence of an antagonist (AID 1259383; calls by dose curve; also: top concentration of the series differs between compounds; nearly all actives have a fitted effect of over 15% in size). An outline of the steps: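 VM7Luc4E2 cells express endogenous full-length ER-alpha with an ERE-luciferase reporter and were hormone-deprived for 5 days. Compounds at 15 concentrations were added with 10.0nM ICI-182,780 for 22hr at 37C. Luminescence was read with ONE-Glo.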

Assay [18] has as its target Androgen receptor (Homo sapiens) (UniProt P10275). As to the kind of experiment: qHTS assay to identify small molecule antagonists of the androgen receptor (AR) signaling pathway using the MDA cell line in the presence of 0.5 nM R1881 (AID 1259243). Also: nearly all actives have a fitted effect of over 50% in size. An outline of the steps:
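MDA-kb2 cells (MMTV-luciferase, responsive to AR and GR) at 3,000/well, rested 5 h at 37C, 0% CO2, then given compounds plus 0.5 nM R1881 (final) for 16 hr. Luciferase read with ONE-Glo after 30 min at room temperature.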

Assay [19] shares this target. As to the kind of experiment: qHTS assay to identify small molecule agonists of the androgen receptor (AR) signaling pathway in the presence of an antagonist (AID 1259381; calls by dose curve; also: nearly all actives have a fitted effect of over 15% in size). An outline of the steps: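 MDA-kb2 cells carrying MMTV-luciferase (AR/GR responsive), 3,000 cells/well, co-treated with 3.0 uM nilutamide final. Compounds at 15 concentrations, 16 hr at 37C without CO2. Luciferase luminescence read after 30 min with ONE-Glo.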

Assay [20] is described as follows: qHTS assay to identify small molecule agonists or antagonists of the thyroid stimulating hormone receptor (TSHR) signaling pathway - wild type cell line counter screen (AID 1259384; calls by dose curve). An outline of the steps: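 Wild-type Hek293 cells, 800/well, 18 h at 37C, then compound with Ro20-1724 for 30 min RT. cAMP by HTRF (cAMP-d2/anti-cAMP cryptate), 1 h RT, fluorescence read. 15 concentrations, triplicates.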
% is scaled to controls: 0 for no effect and ±100 for the full control effect.

Chain of Estrogen receptor beta (Homo sapiens) (Q92731 whole entry, looked up): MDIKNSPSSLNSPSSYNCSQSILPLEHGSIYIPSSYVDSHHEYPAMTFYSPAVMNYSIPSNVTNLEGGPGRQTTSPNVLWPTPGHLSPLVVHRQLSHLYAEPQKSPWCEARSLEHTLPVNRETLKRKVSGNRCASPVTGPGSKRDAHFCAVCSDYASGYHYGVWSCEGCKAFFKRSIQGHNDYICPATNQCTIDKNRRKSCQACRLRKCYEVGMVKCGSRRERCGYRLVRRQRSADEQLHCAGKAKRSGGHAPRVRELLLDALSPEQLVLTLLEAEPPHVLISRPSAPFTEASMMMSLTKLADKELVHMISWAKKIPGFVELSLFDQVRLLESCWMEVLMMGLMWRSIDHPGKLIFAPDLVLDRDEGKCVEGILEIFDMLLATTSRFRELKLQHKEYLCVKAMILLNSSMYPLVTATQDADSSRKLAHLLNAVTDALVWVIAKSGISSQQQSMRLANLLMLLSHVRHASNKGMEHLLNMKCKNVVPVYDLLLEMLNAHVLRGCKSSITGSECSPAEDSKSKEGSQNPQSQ
Chain of Estrogen receptor (Homo sapiens) (P03372 whole entry, looked up): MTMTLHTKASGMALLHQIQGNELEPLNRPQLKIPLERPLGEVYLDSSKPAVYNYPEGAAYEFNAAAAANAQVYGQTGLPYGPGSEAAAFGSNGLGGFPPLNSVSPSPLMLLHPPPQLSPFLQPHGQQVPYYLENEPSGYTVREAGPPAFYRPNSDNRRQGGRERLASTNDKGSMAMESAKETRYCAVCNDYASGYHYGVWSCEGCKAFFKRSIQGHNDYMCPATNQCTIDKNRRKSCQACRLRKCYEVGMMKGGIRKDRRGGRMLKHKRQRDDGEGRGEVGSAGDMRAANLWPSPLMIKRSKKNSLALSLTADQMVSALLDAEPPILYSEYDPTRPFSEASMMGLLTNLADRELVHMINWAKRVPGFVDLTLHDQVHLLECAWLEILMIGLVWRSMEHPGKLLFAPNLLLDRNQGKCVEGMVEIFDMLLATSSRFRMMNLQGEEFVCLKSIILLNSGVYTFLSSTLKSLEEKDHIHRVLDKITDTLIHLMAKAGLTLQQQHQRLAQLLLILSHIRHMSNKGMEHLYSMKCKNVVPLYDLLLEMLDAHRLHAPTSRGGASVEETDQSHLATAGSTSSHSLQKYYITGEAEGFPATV
Chain of Androgen receptor (Homo sapiens) (P10275 whole entry, looked up): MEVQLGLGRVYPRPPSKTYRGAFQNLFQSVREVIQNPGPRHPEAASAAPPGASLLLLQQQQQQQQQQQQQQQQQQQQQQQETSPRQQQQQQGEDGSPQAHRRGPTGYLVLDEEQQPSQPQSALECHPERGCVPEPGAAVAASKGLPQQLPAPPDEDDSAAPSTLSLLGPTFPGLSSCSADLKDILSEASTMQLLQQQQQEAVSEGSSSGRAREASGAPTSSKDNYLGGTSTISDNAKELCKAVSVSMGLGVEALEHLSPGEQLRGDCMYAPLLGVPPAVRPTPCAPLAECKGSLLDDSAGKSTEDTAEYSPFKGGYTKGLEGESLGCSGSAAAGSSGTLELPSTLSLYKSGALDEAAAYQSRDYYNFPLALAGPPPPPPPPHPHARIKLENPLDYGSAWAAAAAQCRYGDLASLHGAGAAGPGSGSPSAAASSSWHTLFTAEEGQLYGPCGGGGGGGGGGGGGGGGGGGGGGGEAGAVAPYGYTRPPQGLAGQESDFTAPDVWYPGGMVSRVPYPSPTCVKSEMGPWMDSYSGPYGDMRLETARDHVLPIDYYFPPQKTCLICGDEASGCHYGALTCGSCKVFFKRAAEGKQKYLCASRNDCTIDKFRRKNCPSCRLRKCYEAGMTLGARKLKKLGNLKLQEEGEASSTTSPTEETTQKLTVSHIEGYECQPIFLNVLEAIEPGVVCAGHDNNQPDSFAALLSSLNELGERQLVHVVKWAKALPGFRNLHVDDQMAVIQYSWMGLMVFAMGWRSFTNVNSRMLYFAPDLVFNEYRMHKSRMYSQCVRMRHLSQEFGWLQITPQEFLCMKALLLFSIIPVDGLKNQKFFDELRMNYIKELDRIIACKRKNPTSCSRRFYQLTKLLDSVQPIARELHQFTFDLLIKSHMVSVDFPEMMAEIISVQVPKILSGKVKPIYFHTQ

Take `COc1ccc(C(=O)NCc2ccc(OCCN(C)C)cc2)cc1OC`: the Potency entry in assay [1], in [2], in [3], in assay [4], in assay [5] and in assay [6] was “inactive” throughout. Further, the Potency result in [7], in assay [8], in assay [9], in assay [10], in assay [11] and in assay [12] was “inactive” in each case. The Potency entry in [13], in assay [14], in assay [15], in assay [16] and in [17] was “inactive” in each case.
As to `Nc1ccc(NC(=O)c2ccc(N)cc2)cc1`, the Potency entry in assay [1], in [2], in [3], in [18], in assay [4] and in assay [7] was “inactive” in each case. Moreover, the Potency result in [8], in assay [9], in assay [10], in assay [11], in assay [14] and in assay [19] was “inactive” throughout. Also, in assay [17], the Potency entry is “inactive”. Besides, the Potency in assay [6] was 27.3 µM (active); in [15], 54.5 µM (active).
For `Cc1oc(=O)oc1COC(=O)[C@@H]1N2C(=O)[C@@H](NC(=O)[C@H](N)c3ccccc3)[C@H]2SC1(C)C`, the Potency entry in assay [1], in [2], in assay [3], in [18], in assay [4] and in assay [6] was “inactive” in each case. The Potency entry in assay [7], in assay [8], in [9], in assay [10], in assay [11] and in assay [12] was “inactive” throughout. Further, the Potency entry in assay [13], in assay [14], in assay [15], in assay [19], in assay [16] and in [17] was “inactive” throughout. For the same molecule, in [20], the Potency result is “inactive”.
Regarding `CC1CCC(C(C)CS)CC1S` (stereo unspecified), the Potency entry in [1], in [2], in assay [3], in assay [18], in [7] and in assay [8] was “inactive” in each case. Moreover, the Potency entry in [9], in assay [10], in [11], in assay [12], in [13] and in assay [14] was “inactive” in each case. Besides, the Potency result in [15], in [19], in assay [16] and in assay [20] was “inactive” each time.
Turning to `CCC(Cl)CC(Cl)C(Cl)C(Cl)C(Cl)C(C)Cl` (stereo unspecified), in [1], the cytotoxicity increase is 7.16% [at 15.8 µM]. Further, the activity change, negative = cytotoxicity in assay [2] is 0.764% [at 19 µM]; in [7], -3.08% [at 19 µM]; in assay [14] it was 2.03% [at 19 µM]; in assay [15], -10.7% [at 19 µM]; in assay [16], -4.67% [at 19 µM]. Moreover, the viability change, negative = cytotoxic is 0.388% [at 19 µM] in assay [3], -0.751% [at 19 µM] in assay [8] and 0.145% [at 19 µM] in assay [9]. Besides, the activity, negative = inhibition in assay [18] is 72.1% [at 19 µM]. For the same molecule, the activity change, negative = inhibition in assay [4] was 63.4% [at 19 µM]; in assay [11] it was 58.5% [at 19 µM]. Further, the activation in assay [19] was 4.69% [at 19 µM]; in assay [17] it was 11.4% [at 19 µM]. The cAMP activity change in assay [20] was 4.41% [at 18.9 µM, stronger effect = higher value].
Take `C[C@H](CS)C(=O)N1CCC[C@H]1C(=O)O`: the Potency result in assay [1], in assay [2], in [3], in assay [18], in assay [5] and in assay [7] was “inactive” throughout. Also, the Potency entry in assay [8], in [9], in [10], in assay [11], in assay [12] and in assay [13] was “inactive” throughout. The Potency entry in [14], in [15], in [19], in assay [16] and in [20] was “inactive” throughout.
`CC(C)C1CCC(C(=O)N[C@H](Cc2ccccc2)C(=O)O)CC1` (stereo partly specified): the Potency result in assay [1], in assay [2], in assay [3], in [4], in assay [5] and in assay [6] was “inactive” in each case. In addition, the Potency entry in [7], in assay [8], in assay [9], in assay [10], in assay [11] and in [12] was “inactive” each time. Also, the Potency entry in assay [13], in assay [14], in [15], in assay [16] and in assay [17] was “inactive” throughout.
